Compounds without any hit were thinned out: in the full panel of roughly 79,000, 15% have a hit. Activity calls are given as the source filed them. No stated cut-off is given here; in the data, active means growth inhibition above about 70%; inactive means the rest.
Tests used:
[1] = NCI Yeast Anticancer Drug Screen. Data for the rad52 strain (AID 147);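 further: 0% = growth of vehicle-treated control cultures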; conditions: S. cerevisiae rad52 mutant growth inhibition, active compounds read high
Outline: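 Genetically altered yeast (DNA damage repair defect) treated with compound; inhibition calculated relative to vehicle.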

[2] = NCI Yeast Anticancer Drug Screen. Data for the wt1 strain (AID 149);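 further: 0% = growth of vehicle-treated wt1 cultures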; conditions: S. cerevisiae wt1 strain (SPY 50644) growth inhibition, active compounds read high
Outline: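 Growth inhibition read against vehicle controls after compound exposure of the wt1 yeast strain.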

[3] = NCI Yeast Anticancer Drug Screen. Data for the rad50EPP+ strain (AID 151);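 further: 0% = growth of vehicle-treated control cultures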; conditions: S. cerevisiae rad50 mutant strain, active compounds read high
Outline: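 Strain rad50EPP+; compound exposure; % growth inhibition vs vehicle.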

[4] = NCI Yeast Anticancer Drug Screen. Data for the rad50 strain (AID 155);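 further: 0% = growth of vehicle-only cultures of the same strain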; conditions: S. cerevisiae rad50 strain growth inhibition, active compounds read high
Outline: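 Readout: growth inhibition relative to vehicle-treated cultures. Compound exposure was carried out in a genetically defined yeast strain deficient in DNA damage repair.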

[5] = NCI Yeast Anticancer Drug Screen. Data for the mec2-1 strain (AID 157); conditions: S. cerevisiae mec2-1 strain, active compounds read high
Outline: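 Cells of the genetically defined mec2-1 yeast strain are incubated with test compound. Inhibition of growth is calculated against vehicle-treated controls.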

[6] = NCI Yeast Anticancer Drug Screen. Data for the rad14 strain (AID 159);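 further: 0% = growth of vehicle-treated control cultures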; conditions: S. cerevisiae rad14 strain growth inhibition, active compounds read high
Outline: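 Growth inhibition vs vehicle controls; genetically altered yeast strain (DNA damage repair defect) treated with test compounds.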

[7] = NCI Yeast Anticancer Drug Screen. Data for the CLN2oe strain (AID 163);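 further: 0% = growth of vehicle-only control cultures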; conditions: S. cerevisiae CLN2oe strain, active compounds read high
Outline: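 Strain altered in cell-cycle control, incubated with compound; growth compared to solvent-treated controls.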

[8] = NCI Yeast Anticancer Drug Screen. Data for the cln2 rad14 strain (AID 165);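 further: 0% = growth equal to vehicle treated cultures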; conditions: S. cerevisiae cln2 rad14 strain, active compounds read high
Outline: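 The screen exposed genetically defined yeast (cln2 rad14) to test compounds and scored growth inhibition relative to vehicle-treated controls.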

[9] = NCI Yeast Anticancer Drug Screen. Data for the bub3 strain (AID 167); conditions: S. cerevisiae bub3 mutant strain, active compounds read high
Outline: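 Readout: yeast growth inhibition, expressed relative to vehicle-only wells. The test organism is a mutant strain from a panel with lesions in DNA repair or checkpoint genes.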

[10] = NCI Yeast Anticancer Drug Screen. Data for the wt2 strain (AID 169);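 further: 0% = growth of vehicle-treated yeast cultures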; conditions: S. cerevisiae wt2 strain growth inhibition, active compounds read high
Outline: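 Steps: yeast strain treated with compound; growth recorded; inhibition calculated relative to cultures given vehicle alone.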

[11] = NCI Yeast Anticancer Drug Screen. Data for the mlh1 strain (AID 171);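 further: 0% = growth of vehicle-treated control cultures of the same strain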; conditions: S. cerevisiae mlh1 strain growth inhibition, active compounds read high
Outline: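 Yeast screen: mutant strain plus compound, growth scored against vehicle control wells.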

[12] = NCI Yeast Anticancer Drug Screen. Data for the sgs1 strain (AID 173);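 further: 0% = growth of vehicle-only control cultures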; conditions: S. cerevisiae sgs1 mutant, active compounds read high
Outline: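 Inhibition of yeast growth served as the measure. The mutant strain was treated with each compound, and growth was normalised to cultures receiving vehicle alone.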

[13] = NCI Yeast Anticancer Drug Screen. Data for the mlh1 rad18 strain (AID 175); conditions: S. cerevisiae mlh1 rad18 strain growth inhibition, active compounds read high
Outline: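 Compound-treated yeast growth, normalised to vehicle controls. Strain bears defined DNA repair mutations.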

[14] = NCI Yeast Anticancer Drug Screen. Data for the rad18 strain (AID 177); conditions: S. cerevisiae rad18 mutant growth inhibition, active compounds read high
Outline: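 Inhibition values reflect reduced yeast growth compared with vehicle-treated controls, using a strain engineered with a DNA damage repair defect.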

[15] = NCI Yeast Anticancer Drug Screen. Data for the sgs1 mgt1 strain (AID 161);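 further: 0% = growth of cultures given vehicle only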; conditions: S. cerevisiae sgs1 mgt1 strain, active compounds read high
Outline: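 Mutant yeast exposed to compound; growth scored against vehicle-only wells.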

[16] = at 5.0 µM (retest, dose inferred, filed as 0.5)
[17] = at 50.0 µM (retest, dose inferred, filed as 5.0)

Measured: growth inhibition

OC(CN1CCCCC1)c1cc(Cl)c(Cl)c(Cl)c1 (stereo not drawn)
inactive: [1]; at 1.2 µM 3% | [1]; at 3.7 µM 11% | [1]; at 11.0 µM 17% | [1]; at 33.0 µM 28% | [1]; at 100.0 µM 40% | [2]; at 1.2 µM 4% | [2]; at 3.7 µM 9% | [2]; at 11.0 µM 6% | [2]; at 33.0 µM 6% | [2]; at 100.0 µM 14% | [3]; at 1.2 µM 3% | [3]; at 3.7 µM 8% | [3]; at 11.0 µM 10% | [3]; at 33.0 µM 7% | [3]; at 100.0 µM 1% | [4]; at 1.2 µM 5% | [4]; at 3.7 µM 13% | [4]; [16] 2% | [4]; at 11.0 µM 11% | [4]; at 33.0 µM 20% | [4]; [17] 41% | [4]; at 50.0 µM 38.4% | [4]; at 100.0 µM 36% | [5]; at 1.2 µM 5% | [5]; at 3.7 µM 11% | [5]; [16] 2% | [5]; at 11.0 µM 15% | [5]; at 33.0 µM 24% | [5]; [17] 49% | [5]; at 50.0 µM 32.2% | [5]; at 100.0 µM 38% | [6]; at 1.2 µM 9% | [6]; at 3.7 µM 25% | [6]; at 11.0 µM 33% | [6]; at 33.0 µM 28% | [6]; at 100.0 µM 39% | [7]; at 1.2 µM 7% | [7]; at 3.7 µM 8% | [7]; at 11.0 µM 32% | [7]; at 33.0 µM 47% | [7]; at 100.0 µM 57% | [8]; [16] 8% | [8]; [17] 35% | [8]; at 50.0 µM 51.6% | [9]; at 1.2 µM 3% | [9]; at 3.7 µM 9% | [9]; [16] 4% | [9]; at 11.0 µM 25% | [9]; at 33.0 µM 38% | [9]; [17] 38% | [9]; at 100.0 µM 53% | [10]; at 1.2 µM 3% | [10]; at 3.7 µM 8% | [10]; at 11.0 µM 10% | [10]; at 33.0 µM 12% | [10]; at 100.0 µM 15% | [11]; at 1.2 µM 5% | [11]; at 3.7 µM 7% | [11]; at 11.0 µM 17% | [11]; at 33.0 µM 18% | [11]; at 100.0 µM 21% | [12]; at 1.2 µM 6% | [12]; at 3.7 µM 14% | [12]; at 11.0 µM 20% | [12]; at 33.0 µM 27% | [12]; at 100.0 µM 37% | [13]; [16] 14% | [13]; [17] 43% | [13]; at 50.0 µM 50.4% | [14]; at 1.2 µM 5% | [14]; at 3.7 µM 13% | [14]; at 11.0 µM 8% | [14]; at 33.0 µM 14% | [14]; at 100.0 µM 22%
active: [9]; at 50.0 µM 70.8%

COc1cccc(C(c2cc3c(cc2O)OCO3)N2CCOCC2)c1OC (stereo not drawn)
inactive: [1]; at 1.2 µM -2% | [1]; at 3.7 µM 2% | [1]; at 11.0 µM 4% | [1]; at 33.0 µM 23% | [1]; at 100.0 µM 28% | [2]; at 1.2 µM -2% | [2]; at 3.7 µM -2% | [2]; at 11.0 µM -2% | [2]; at 33.0 µM 0% | [2]; at 100.0 µM 3% | [4]; at 1.2 µM -1% | [4]; at 3.7 µM 2% | [4]; [16] -3% | [4]; at 11.0 µM 1% | [4]; at 33.0 µM 14% | [4]; [17] 48% | [4]; at 50.0 µM 42.1% | [4]; at 100.0 µM 46% | [5]; at 1.2 µM -1% | [5]; at 3.7 µM -1% | [5]; [16] -1% | [5]; at 11.0 µM -2% | [5]; at 33.0 µM -2% | [5]; [17] -9% | [5]; at 100.0 µM 37% | [6]; at 1.2 µM 0% | [6]; at 3.7 µM 4% | [6]; at 11.0 µM 7% | [6]; at 33.0 µM 10% | [6]; at 100.0 µM 21% | [15]; [16] 7% | [15]; at 50.0 µM 42.5% | [7]; at 1.2 µM -4% | [7]; at 3.7 µM -3% | [7]; at 11.0 µM -4% | [7]; at 33.0 µM 5% | [7]; at 100.0 µM 19% | [8]; [16] 1% | [8]; [17] 3% | [8]; at 50.0 µM -30.1% | [9]; at 1.2 µM -4% | [9]; at 3.7 µM -4% | [9]; [16] -13% | [9]; at 11.0 µM -9% | [9]; at 33.0 µM 4% | [9]; [17] 56% | [9]; at 50.0 µM 45% | [9]; at 100.0 µM 11% | [10]; at 1.2 µM -3% | [10]; at 3.7 µM -6% | [10]; at 11.0 µM 5% | [10]; at 33.0 µM 0% | [10]; at 100.0 µM -3% | [11]; at 1.2 µM -3% | [11]; at 3.7 µM -1% | [11]; at 11.0 µM 4% | [11]; at 33.0 µM 7% | [11]; at 100.0 µM 32% | [12]; at 1.2 µM -6% | [12]; at 3.7 µM -7% | [12]; at 11.0 µM 8% | [12]; at 33.0 µM 10% | [12]; at 100.0 µM 60% | [13]; [16] 19% | [13]; at 50.0 µM 9.25% | [14]; at 1.2 µM -3% | [14]; at 3.7 µM 0% | [14]; at 11.0 µM 4% | [14]; at 33.0 µM 10% | [14]; at 100.0 µM 36%
active: [5]; at 50.0 µM 83.8% | [15]; [17] 79% | [13]; [17] 71%
